Bioassay records from PubChem.
Most compounds without a hit are left out; they make up all but 13% or so of the library.
Sfp inh – qHTS Assay for Inhibitors of Bacillus subtilis Sfp phosphopantetheinyl transferase (PPTase) | 4'-phosphopantetheinyl transferase ffp (Bacillus subtilis), Q9F4F7 | Biochemical Sfp PPTase activity, qHTS | Potency, µM, for inactives: largest response in the series, negative = inhibition, actives largely listed as inhibitors | 310,000 tested, 3.5% active | AID 1490, 2009;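 further: the enzyme is Sfp with the accession as filed and its product quenches rhodamine fluorescence; potency means the concentration at half of the fitted maximal effect; 0% = enzyme reaction without inhibitor and -100% = no enzyme wells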
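With Hepes-Na pH 7.6 buffer containing 10 mM MgCl2, Sfp (15 nM) modified BHQ-2-YbbR (12.5 uM) using rhodamine-CoA (5 uM). Two reads 30 minutes apart at 525/598 nm yielded each well's rate.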
G9a block – qHTS Assay for Inhibitors of Histone Lysine Methyltransferase G9a | AID 504332, 2011 | G9a H3K9 monomethylation, AlphaScreen, 2 h | Histone-lysine N-methyltransferase EHMT2 (Homo sapiens), Q96KQ7 | 350,000 tested, 8.8% active | Potency, µM (highest dose often 102 µM), for inactives: top-dose activity, negative = inhibition, actives largely listed as inhibitors; further: potency means the concentration at half of the fitted maximal effect; on the % scale 0 is the no-effect control and ±100 the full control effect; nearly all actives have a fitted effect of over 75% in size
Target sequence (Q96KQ7 913-1193 limits assumed): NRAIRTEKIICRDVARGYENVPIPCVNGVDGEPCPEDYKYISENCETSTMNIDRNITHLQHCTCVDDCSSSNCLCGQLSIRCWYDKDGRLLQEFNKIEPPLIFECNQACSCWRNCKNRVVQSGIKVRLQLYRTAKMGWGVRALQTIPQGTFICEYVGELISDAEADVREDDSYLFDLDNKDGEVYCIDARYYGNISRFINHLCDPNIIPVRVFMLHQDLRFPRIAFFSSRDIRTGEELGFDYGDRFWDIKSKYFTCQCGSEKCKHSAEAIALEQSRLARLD
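G9a (20 nM) preincubated 15 min RT with compounds, then 500 nM biotinylated H3K9 peptide and 20 uM SAM added; 2 h RT reaction. Monomethyl-H3K9 product detected by AlphaScreen with anti-H3K9me1 antibody, streptavidin donor and anti-rabbit IgG acceptor beads.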
miR-21 reporter – qHTS Assay for Modulators of miRNAs and/orActivators of miR-21. HeLa miR-21 FLuc reporter, luciferase, 48 h. Potency, µM (doses to about 38.3 µM), for the others: top-dose activity change, positive = activation, most hits filed as activators. 340,000 tested, under 10 active;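 further: % of control where 0% means no effect; miR-21 action dims this reporter so a rising signal means less miR-21 action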
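Using DMEM plus 10% FBS, HeLa miR-21-FLuc cells are incubated with test compounds (final up to about 40uM) for 48 hours; firefly luciferase signal is then imaged following reagent-mediated lysis.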
ALDH1A1 inh – qHTS Assay for Inhibitors of Aldehyde Dehydrogenase 1 (ALDH1A1). Aldehyde dehydrogenase 1A1 (Homo sapiens), P00352. Purified ALDH1A1, NADH fluorescence, propionaldehyde substrate. Potency, µM (top dose mostly 75.3 µM), for inactives: top-dose activity, negative = inhibition, most hits filed as inhibitors. 220,000 tested, 7.3% active. AID 1030, 2008; active means well fitted inhibition curve with a large enough effect, not every such curve was filed as active; inconclusive means small, poorly fitted or top-dose-only effect, or another doubt; inactive means no such curve, though single readings can be large or run the other way;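 further: potency means the concentration at half of the fitted maximal effect; plate controls were no enzyme wells and a reference inhibitor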
LMNA splice mod – qHTS Assay for Modulators of Lamin A Splicing; HeLa LMNA splicing GFP/RFP minigene ratio, 48 h; Potency, µM (titrated, usually from 46.1 µM), for inactives: top-dose ratio change, negative = inhibition, usual class: inhibitors; 200,000 tested, 0.01% active; active means well fitted inhibition curve with a large enough effect in the signal ratio, with a control signal flat, not every such curve was filed as active; inconclusive means small, poorly fitted or top-dose-only effect, or effect the other way, or a change in a side signal; the % refers to the signal ratio; further: potency means the concentration at half of the fitted maximal effect; on the % scale 0 is the no-effect control and ±100 the full control effect
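S3 HeLa stable clones carrying a lamin A-EGFP splicing minigene plus DsRed2 were seeded at 600 cells/well in Opti-MEM with 2% FBS, pin-dosed and incubated 48 h at 37°C. Acumen cytometry (488 nm) gave the GFP/RFP total-intensity ratio.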
KDM4E inh – qHTS Assay for Inhibitors of Human Jumonji Domain Containing 2E (JMJD2E). AID 2147, 2009. JMJD2E catalytic domain, FDH-coupled NADH fluorescence (FDH is formaldehyde dehydrogenase). 230,000 tested, 1.6% active. Lysine-specific demethylase 4E (Homo sapiens), B2RXH2. Potency, µM (doses to about 57.1 µM), for inactives: at the highest dose activity change, negative = inhibition, most hits filed as inhibitors; active means well fitted inhibition curve with a large enough effect, not every such curve was filed as active; inconclusive means small, poorly fitted or top-dose-only effect, or another doubt; inactive means no such curve, though single readings can be large or run the other way;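 further: potency means the concentration at half of the fitted maximal effect; 0% = wells with enzyme and -100% = buffer wells without enzyme; nearly all actives have a fitted effect of over 50% in size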
Target sequence (B2RXH2 1-337 limits assumed): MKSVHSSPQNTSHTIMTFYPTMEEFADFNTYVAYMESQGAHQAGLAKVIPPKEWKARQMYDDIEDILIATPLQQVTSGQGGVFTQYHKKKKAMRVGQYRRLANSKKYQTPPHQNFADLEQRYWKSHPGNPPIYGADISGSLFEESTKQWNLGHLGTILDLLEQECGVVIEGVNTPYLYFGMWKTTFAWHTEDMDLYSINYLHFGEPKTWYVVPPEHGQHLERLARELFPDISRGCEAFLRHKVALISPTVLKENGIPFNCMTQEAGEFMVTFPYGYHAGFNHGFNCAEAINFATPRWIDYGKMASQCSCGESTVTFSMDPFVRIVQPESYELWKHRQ
The depositor's hits bear a star; ? = inconclusive; / = not tested or not shown; ! = not active in a repeat; [ ] = another dose, or the depositor's remark. Unless noted, the call rests on the fitted dose curve; in most records, active means well fitted curve in the direction sought with a large enough effect; inconclusive means small, poorly fitted or top-dose-only effect, or another doubt; inactive means no such curve, though single readings can be large; an effect the other way counts as inactive or inconclusive.

SMILES | Sfp inh | G9a block | miR-21 reporter | ALDH1A1 inh | LMNA splice mod | KDM4E inh
CCn1cc(C(=O)N2CCN(c3cccc(C)c3C)CC2)c2cc(OC)c(OC)cc2c1=O | / | -29%[59 µM] | ? | / | / | /
CCCCCCc1cc2cc(-c3nnc(-c4cccc(Cl)c4)o3)c(=O)oc2cc1O | / | 7%[59 µM] | 17% | / | / | /
O=C(c1ccc2oc(Cc3ccc(Cl)cc3)nc2c1)N1CCCCC1CCO (stereo unspecified) | 7% | ? | -6% | / | / | /
C=CCNC(=S)NNC(=O)COc1cccc(Cl)c1 | 10% | 25µM* | -16% | ? | -1% | -7%
CCOC(=O)C1(Cc2ccc(Cl)cc2)CCN(C(=O)CCc2ccncc2)CC1 | -1% | / | 4% | ? | / | 1%
COc1cc2c3c(c1)C(C)CC(C)(C)N3C(=O)C2=O (stereo unspecified) | 23% | ? | 5% | 0.14µM* | ? | 12%
Cc1ccc(-n2[nH]c(C)c(C=Nc3ccc(S(=O)(=O)Nc4nccs4)cc3)c2=O)c(C)c1 | 14% | / | -3% | -3% | / | -2%
CN/C(=C\[N+](=O)[O-])NCCSCc1ccc(CN(C)C)o1 | 11% | 11µM*! | / | -5% | ? | -5%
COc1ccccc1N1CCN(C(=S)Nc2ccc3nc(N4CCOCC4)cc(C)c3c2)CC1 | -11% | 56µM* | 9% | ? | -6%[9.22 µM] | ?
CCOC(=O)c1c(C)n(CC(O)c2ccccc2)c2ccc(O)cc12 (stereo unspecified) | ? | 56µM* | 3% | -15% | ? | -4%
Cc1ccccc1C1C(C#N)=C2N=C(N)c3c(sc4c3CCCCC4)N2C2=C1C(=O)CC(C)(C)C2 (stereo unspecified) | 4% | 17% | -8% | 7.1µM* | 7% | ?
CCCCCOC(=O)CCN1C(=O)/C(=C2\SC(=S)N(CCC(=O)OCCCCC)C2=O)SC1=S | ? | / | 1% | / | / | -1%
O=C1CC(NCCC2=CCCCC2)C(=O)N1c1cccc(Cl)c1Cl (stereo unspecified) | ? | 5%[2.33 µM] | -4% | 5.6µM* | -11% | -1%
Cc1cc(O)c(NC(=O)c2ccco2)cc1C | -10% | 8.9µM* | -44% | 12% | -8% | 0%
CCN1CCN(c2ncnc3c2c(-c2ccccc2)cn3-c2ccc(F)cc2)CC1 | 40µM* | ? | -2% | ? | / | ?
COc1ccc(Cn2nnnc2CN(CCCN2CCOCC2)Cc2cc3cc(OC)ccc3[nH]c2=O)cc1 | 3% | / | 9% | ? | ? | ?
COc1ccc(C(=O)NCC(=O)OCC(=O)Nc2sccc2C#N)cc1OC | 3% | ? | -23% | -3% | ? | -6%
Cc1cc(C(=O)OCC(N)=O)c(C)n1-c1ccccc1 | -13% | 0% | -42% | 1% | ? | -22%
O=C(CSc1ccc(-c2ccco2)nn1)Nc1ccc(F)cc1F | 50µM* | ? | 3% | / | / | /
CC(C)(C)NCc1cc(Br)ccc1OCc1cccs1 | -8% | 18µM* | 2% | 9% | -18% | 1%
CCO/C(=C/c1sc2ccc(OC)cc2[n+]1CCCS(=O)(=O)[O-])CC | ? | -3%[59 µM] | -2% | -5% | 7% | -20%
COc1ccc(C2=C(N3CCN(c4cc(C)ccc4C)CC3)c3ccccc3C2=O)cc1 | / | 5µM* | 2% | / | / | /
Cc1ccc(-c2nn(CC(=O)Nc3ccc4c(c3)nc3n4CCOC3)c(=O)c3ccccc23)cc1 | -2% | 79µM* | -27% | -2% | 3% | 4%
Fc1ccccc1-n1[nH]nnc1=S | 25µM* | 7.9µM* | 2% | 2.2µM* | 6% | -3%
CCOC(=O)CSc1nnc(Cc2cc(=O)[nH]c(=O)[nH]2)n1-c1ccc(Cl)cc1 | -3% | 50µM* | -5% | -15% | -2% | -7%
SMILES | Sfp inh | G9a block | miR-21 reporter | ALDH1A1 inh | LMNA splice mod | KDM4E inh
O=C(O)c1cccc2[nH]c(C(F)(F)F)nc12 | -11% | 40µM* | -1% | -1% | -1% | ?
O=C(O)CC(NNC(=O)c1ccccc1)C(=O)Nc1cccc([N+](=O)[O-])c1 (stereo unspecified) | -1% | 50µM* | -24% | / | / | -5%
COc1cccc(CNC(=O)C2CCN(Cc3cc4ccccc4n3Cc3ccc(C)cc3)CC2)c1 | / | -35%[59 µM] | 19% | / | ? | /
Cn1c(Cn2c(=O)sc3ccccc32)nnc1SCc1ccccn1 | 12% | 3% | -8% | 2µM* | -1% | -1%
Cc1c(NC(=S)NNC(=O)CCC(=O)O)c(=O)n(-c2ccccc2)n1C | 45µM* | ? | -2% | / | / | ?
CN(C)CCC=C1c2ccccc2C(C)(C)c2ccccc21 | -4% | ? | / | / | / | /
O=c1c(S(=O)(=O)c2ccccc2)cn(Cc2cccc(F)c2)c2cc(N3CCOCC3)c(F)cc12 | / | -2%[59 µM] | 8% | / | -14%[46 µM] | /
NS(=O)(=O)c1ccc(CCNC(=O)CNCCc2ccccc2)cc1 | -10% | 50µM* | -1% | / | / | /
COc1cccc(C=NC=Nc2cccc(OC)c2)c1 | ? | / | / | -4% | / | -9%
O=C(COC(=O)COc1ccc(Cl)cc1Cl)NC1CCCC1 | / | -43% | / | / | / | /
O=C(O)c1ccc(NNC(=S)Nc2cc(C(F)(F)F)ccc2Cl)cc1 | 89µM* | 35µM* | -49% | / | / | /
CNC(=O)[C@H]1O[C@@H](n2cnc3c(N)ncnc32)[C@H](O)[C@@H]1O | 14% | 37%[59 µM] | / | 0% | / | /
Cc1nc(NC(=O)c2ccccc2)sc1C | 25% | 12%[0.501 µM] | -21% | / | / | /
O=C(O)c1ccc(Nc2nc(-c3cc4ccccc4oc3=O)cs2)cc1O | 35µM* | 40µM* | -4% | ? | ? | 20µM*
Cc1ccc(N2CCN(C(=O)c3nn(C)c4c3CSc3ccccc3-4)CC2C)cc1 (stereo unspecified) | / | -1%[59 µM] | -7% | / | / | /
Cc1ccc(C(NC(=O)NCCCN2CCOCC2)=C(Cl)Cl)cc1F | -7% | 28%[12.7 µM] | 24% | 0.4µM* | ? | -6%
CC(=O)O[C@H]1C2=C(C(=O)[C@H]3O[C@@H]31)[C@@H]1[C@@H]3[C@@H](C)OC=C4[C@H](O)[C@H]5O[C@@H]5C(=O)[C@]43C2O[C@H]1C | 22% | / | / | 13%[13.5 µM] | / | /
C(=N\N(c1ccccc1)c1ccccc1)/c1ccc2c(c1)OCO2 | 5% | 31% | -2% | -5% | -5% | -3%
CC(C)(C)OC(=O)N/N=C/c1cccc([N+](=O)[O-])c1 | -4% | 50µM* | -41% | -15% | ? | -13%
CCCn1nc(NC(=O)c2cccc(Cl)c2)c2cc3cccc(C)c3nc21 | / | 5%[59 µM] | -1% | / | / | /
